Test results as given in publication PMC4336329 (PLoS ONE, 2015).
In all, about 310,000 compounds went through this assay and about 14,000 (4.5%) showed an effect of 50% or more. Effects have a minus sign here. Many of the other results were omitted from the sample, so strong results are more common in it than they were.

Each compound was assayed against human ether-à-go-go-related gene (hERG) potassium channel (human, UniProt Q12809) (assay: primary screen, population patch clamp on CHO cells stably expressing hERG; higher = less effect of the substance).
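Further: peak tail current of the secondary pulse compared with the same well before compound.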

human ether-à-go-go-related gene (hERG) potassium channel, sequence (Q12809 whole entry, looked up): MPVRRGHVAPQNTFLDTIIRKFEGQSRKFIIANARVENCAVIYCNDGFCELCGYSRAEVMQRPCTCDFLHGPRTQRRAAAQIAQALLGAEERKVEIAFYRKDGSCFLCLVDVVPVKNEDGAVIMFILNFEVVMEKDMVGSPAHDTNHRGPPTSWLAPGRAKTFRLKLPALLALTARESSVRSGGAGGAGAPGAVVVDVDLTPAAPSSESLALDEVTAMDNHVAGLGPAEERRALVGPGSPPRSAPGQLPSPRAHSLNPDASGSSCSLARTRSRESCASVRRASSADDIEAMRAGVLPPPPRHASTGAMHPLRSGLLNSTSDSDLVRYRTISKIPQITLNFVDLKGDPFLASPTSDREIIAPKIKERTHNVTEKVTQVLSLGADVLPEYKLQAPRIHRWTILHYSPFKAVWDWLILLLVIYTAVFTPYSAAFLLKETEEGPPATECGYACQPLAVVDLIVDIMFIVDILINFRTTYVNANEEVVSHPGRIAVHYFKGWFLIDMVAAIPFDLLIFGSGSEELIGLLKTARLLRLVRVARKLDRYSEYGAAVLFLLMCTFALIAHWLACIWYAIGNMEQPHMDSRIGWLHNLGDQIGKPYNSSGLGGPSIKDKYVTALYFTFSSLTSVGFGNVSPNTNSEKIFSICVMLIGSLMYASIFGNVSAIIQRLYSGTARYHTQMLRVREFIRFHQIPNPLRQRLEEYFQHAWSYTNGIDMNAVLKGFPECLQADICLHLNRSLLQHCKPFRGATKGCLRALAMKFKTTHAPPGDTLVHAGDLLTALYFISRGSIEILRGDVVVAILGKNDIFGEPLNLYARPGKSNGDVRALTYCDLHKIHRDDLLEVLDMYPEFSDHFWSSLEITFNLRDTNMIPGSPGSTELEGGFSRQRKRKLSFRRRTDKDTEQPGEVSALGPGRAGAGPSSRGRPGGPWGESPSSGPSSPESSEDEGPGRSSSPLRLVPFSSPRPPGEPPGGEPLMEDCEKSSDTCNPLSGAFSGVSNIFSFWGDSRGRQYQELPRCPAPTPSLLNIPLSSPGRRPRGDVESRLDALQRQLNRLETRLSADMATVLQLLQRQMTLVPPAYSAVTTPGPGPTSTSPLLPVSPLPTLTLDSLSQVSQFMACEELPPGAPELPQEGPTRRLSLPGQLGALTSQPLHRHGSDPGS

SMILES	hERG current change (%, negative = inhibition) at 10uM [%]
Cc1ccc(-n2cc(CNC(C)Cc3cnccn3)c(-c3cccc(C)c3)n2)cc1 (stereo not shown)	-73.8
CCN(CC)Cc1cc2ccccc2c2c1COC2	-44.1
CCOC(=O)c1ccc(Cl)c(S(=O)(=O)N2CCCC2)c1	23.8
Cc1ccc2nc(SCC(=O)N3CC(C)OC(C)C3)nc(=O)n2c1 (stereo not shown)	-13
Cc1ccc(CNc2nc3ccccc3n3cnnc23)cc1	-6.53
COc1cc(OC)c(C2=NOC(C(=O)N3CCN(C(=O)c4ccco4)CC3)C2)cc1Cl (stereo not shown)	-35.3
CCOC(=O)C1CCCN(CCC(=O)Nc2ccc3c(c2)CCC3)C1 (stereo not shown)	-50.4
COc1ccc(CCCC(=O)N/N=C\c2cccs2)cc1	27.2
Cc1ccc2c(c1)nnn2C1CCN(CC(=O)Nc2ccc3c(c2)OCCO3)CC1	-55.5
Cc1c(C)c(C)c2[nH]c(=S)[nH]c2c1C	24.9
CC(C)(C#CCN1CCCCC1)OCCOC(c1ccccc1)c1ccccc1.Cl	-21.3
O=C(NCC(=O)N1CCN(c2ccccc2O)CC1)c1ccc(Br)o1	-4.93
COc1ccc(C2C(C#N)=C(C)NC3=C2C(=O)CC(C)(C)C3)c(OC)c1 (stereo not shown)	-6.3
CCCCN1C(=O)/C(=C/c2ccc(N(C)C)cc2)C(=O)N(Cc2ccco2)C1=O	7.86
O=C(NCC1CC1)C1CCCN(S(=O)(=O)c2ccc(-n3cnnn3)cc2)C1 (stereo not shown)	-63.7
CCNC(=O)O/N=C(\C)c1sc(-c2ccc(Cl)cc2)nc1C	-23.9
COc1cc2c(cc1OC)C1(CCCC1)CNC2C.Cl (stereo not shown)	-3.04
COC(C(=O)Nc1ccc(S(=O)(=O)Nc2ccc(F)cc2)cc1)c1ccccc1 (stereo not shown)	0.504
COC(=O)CSc1nnc(CNS(=O)(=O)c2ccc(C)cc2)n1C	1.97
CCO[C@@H]1OC(C(=O)NCc2ccccc2)=C[C@H](C(C)(C)C)[C@H]1CCCO	-10.5
CC(=O)c1cc(F)c(N2CCN(C(=O)c3ccco3)CC2)cc1C	-18.5
CCCc1cc(=O)oc2cc(C)cc(OCC(=O)NCC(O)c3ccccc3)c12 (stereo not shown)	13.5
CC(=O)Cc1nsc(NC(=O)c2csc3c2CCCC3)n1	-8.24

SMILES	hERG current change (%, negative = inhibition) at 10uM [%]
O=C(O)/C=C1\NC(=O)c2ccccc21	17
Cc1ccc(C2=CC(c3ccc(C)cc3)n3ncnc3N2)cc1 (stereo not shown)	-17.6
Cc1cc(C)cc(NC(=O)CSc2ccc(-c3cccs3)nn2)c1	-52.2
CN(C)C(=O)CSc1nc(-c2ccccc2)nc2c1CCCC2	-5.09
CN(C)c1ccc(C(=S)N2CCN(c3ccc([N+](=O)[O-])cc3)CC2)cc1	-18.7
O=C(c1ccc(Cl)c(S(=O)(=O)N2CCCCCC2)c1)N1CCN(c2ccc(O)cc2)CC1	-50.4
CC(=O)Nc1ccc(S(=O)(=O)N(CC(=O)O)Cc2ccccc2)cc1	-12.6
Cc1cnc(C(=O)N2CCc3c([nH]c4ccccc34)C2c2ccc(F)cc2)cn1 (stereo not shown)	-39.8
CCOC(=O)c1c(C)n(C)c2c1cc(OC(C)=O)c1ccccc12	19.7
COc1cc(/C=C/c2ccc(O)cc2)cc(OC)c1	-2.2
CCOc1cccc(=O)c2c(C)n(-c3ccc(C(=O)O)cc3)c(C)c12	32
COc1cccc(NC(=O)C2CCN(S(C)(=O)=O)CC2)c1	-7.92
COc1ccccc1CN1C2CCCC1CC(NC(=O)/C=C/c1ccccc1)C2 (stereo not shown)	-59.4
COc1ccccc1C1c2ccc3ccccc3c2Oc2ncn(CCN(C)C)c(=N)c21 (stereo not shown)	-61.8
COC(=O)C1=C(c2ccc(OC(F)(F)F)cc2)C[C@@H]2CC[C@H]1N2C(=O)N1CCC(O)CC1	-36.2
CC1CN(Cc2ccccc2)c2nc3c(c(=O)n(CC(N)=O)c(=O)n3C)n2C1 (stereo not shown)	14.5
CCCCCc1cc(=O)oc2c(C(CCN3CCCC(C)C3)c3ccc(OC)cc3)c(OC)cc(OC)c12 (stereo not shown)	-27.8
CN1CCN(C2=NC(=O)/C(=C/c3ccccc3OS(=O)(=O)c3ccccc3)S2)CC1	-76.1
O=C(c1cc2ccccc2oc1=O)N(Cc1ccccc1)C1CCS(=O)(=O)C1 (stereo not shown)	-12.2
Cc1ccc(C)c2c1cc(C)c1nnc(SCC(=O)Nc3nc4c(s3)CCCC4)n12	1.01
COc1ccc(CC(=O)OCCN(C)C)cc1.Cl	11.8
O=C1/C(=C\c2ccc(Br)o2)SC(=Nc2ccccc2)N1c1ccccc1	-10.1
Cc1ccc(C)c(NC2=NCCCS2)c1	1.48

SMILES	hERG current change (%, negative = inhibition) at 10uM [%]
CCn1nc(C)cc1C(=O)N1CCCC(C(=O)c2ccc(OC)cc2C)C1 (stereo not shown)	3.32
O=C(Nc1ccccc1)NC1CCN(Cc2nnnn2C2CCCCC2)CC1	-29.2
O=C(Nc1ccc(Cl)c(Cl)c1)N(Cc1cccnc1)Cc1ccco1	-73.7
O=C(O)CCC(=O)N1CCOc2ccc(Cl)cc21	2.92
COc1ccc(CNn2c(-c3cccc(C)c3)nc3ccccc3c2=O)cc1OC	-73.6
Cc1ccc(OCCCn2ccnc2)c([N+](=O)[O-])c1	-34.4
CCc1ccc2nc(N(CCCN(C)C)C(=O)c3ccc4c(c3)OCCO4)sc2c1.Cl	-48.3
COCCN(C(=O)CCC(=O)Nc1cc(C)on1)C(C(=O)NC1CCCC1)c1ccccc1C (stereo not shown)	14.7
O=C(CN1CCN(S(=O)(=O)c2ccccc2)CC1)Nc1ccc2c(c1)OCO2	-44.1
Cl.OC(COCCC12CC3CC(CC(C3)C1)C2)CN1CCCC1 (stereo not shown)	-30.3
O=[N+]([O-])c1ccccc1S(=O)(=O)N1CCN(Cc2ccccc2)CC1	-34.6
Cc1nn(-c2ccccn2)c2nc(-c3cccs3)cc(C(=O)NCc3ccco3)c12	-67.3
CCOC(=O)C1(CCCc2ccccc2)CCN(C(=O)c2cnn(CC)c2)CC1	-64.2
c1ccc(-n2c(SCc3nc(-c4cccs4)no3)nnc2-c2ccco2)cc1	-42.6
O=C(c1ccco1)N1CCN(c2ccc([N+](=O)[O-])cc2F)CC1	-64.9
CC(C)(C)NS(=O)(=O)c1ccc(NC(=O)Cc2ccccc2[N+](=O)[O-])cc1	1.66
COCCN1CN=C(Nc2nc3ccccc3o2)NC1	13.5
CCCn1ncc(CN2CCN(Cc3ccsc3)C(CCO)C2)c1C (stereo not shown)	-5.55
O=C(c1ccc(Cl)cc1)N1CCCCC(Cl)C1=O (stereo not shown)	7.57
CCCCCC(=O)Nc1nnn(CCC)n1	4.41
CC(C)(C)c1cc(NC(=O)CSc2nnc(NCc3ccccc3)s2)n(-c2ccccc2)n1	-50.1
Cc1cccc(-c2nc3c(c(SCC(=O)N(C)C)n2)CCCC3)c1	-21.5
O=C(Nc1ccc2snnc2c1)N1CCSCC1	6.76

SMILES	hERG current change (%, negative = inhibition) at 10uM [%]
COc1ccc2c(c1)[C@H]1[C@H](CO2)[C@H](c2ccccc2)[C@]2(C)C(=O)N(CC3CCCO3)CC(=O)N12 (stereo partly shown)	-2.94
Cc1ccccc1-c1nc(CS(=O)CC(=O)NCc2ccccc2)c(C)o1 (stereo not shown)	-21
COc1cc(/C=N/O)ccc1OCc1ccc(Cl)cc1	19.6
COc1ccccc1NC(=O)c1cc(N)cc(C(=O)Nc2ccccc2OC)c1	-50.6
Cc1oc(-c2ccc(Cl)cc2)nc1CSCC(=O)NC1CCN(Cc2ccccc2)CC1	-73.1
CCOC(=O)C1CCCN(C(=O)c2ccc(-c3ccc([N+](=O)[O-])cc3)o2)C1 (stereo not shown)	-56.1
COc1cccc(C(=O)C2CCCN(Cc3ccc(F)cc3)C2)c1 (stereo not shown)	-18.6
O=C(NCc1ccco1)c1cc(-c2ccncc2)nc2ccccc12	-18.5
CC(=O)Nc1cc(C(=O)N2CCc3ccccc3C2)ccc1Sc1ccc(C)cc1	-53.6
CC(OC(=O)c1cccc(S(=O)(=O)Nc2ccccc2F)c1)C(=O)NCc1ccc2c(c1)OCO2 (stereo not shown)	12.8
O=C(CN1CCN(S(=O)(=O)c2cc(Cl)ccc2Cl)CC1)c1ccc(O)c(O)c1	26.3
COc1ccc(S(=O)(=O)N2CCC(C(=O)NCC3CCCO3)CC2)cc1C (stereo not shown)	9.95
CNC(=S)N1CCc2cc(OC)c(OC)cc2C1COc1ccc(F)cc1 (stereo not shown)	-22.6
CCNS(=O)(=O)c1ccc(CCC(=O)NCc2ccncc2)cc1	2.58
CCC(=O)N1CCN(c2ccccc2NC(=O)COc2cccc(C)c2)CC1	-38.2
O=Cc1cn(-c2ccccc2)nc1-c1ccc2c(c1)OCCO2	-0.855
O=C(CSc1nnc2ccccn12)NC(=O)NC1CCCC1	13.4
Cc1sc(NC(=O)c2ccco2)c(C(c2cccnc2)N2CCN(C)CC2)c1C (stereo not shown)	-32.7
c1ccc(C(c2ccccc2)c2noc(CN3CCN(CC4CC4)CC3)n2)cc1	-61.6
O=C(c1ccc2c(c1)OCO2)N1CCN(c2ccccc2)CC1	-10.9
O=C(CCCCCCN1C(=O)c2ccccc2C1=O)N1CCC(c2ccccc2)C1 (stereo not shown)	-39.7
Cc1c(C(=O)NCC(c2ccco2)N2CCCC2)oc2ccc(Cl)cc12 (stereo not shown)	-42.1
